The campaign covered roughly 98,000 compounds. About 4,900 (5%) were called active. Shown is part of a subset that was picked to be rich in actives. Values without a mark were called inactive. No stated cut-off is given here; in the data, active means inhibition above about 30%; inactive means the rest.
assay: yeast control strain growth suppression – counter-screen for post-Golgi transport modulator project, primary screen (AID 738); conditions: efflux-deficient yeast background strain, growth absorbance A615, 16 h; at 10 µM; active compounds read high

Row | Compound | inhibition
1 | COc1ccc(OCC(=O)NN2Cc3ccccc3C2=N)cc1 | 30.9% (active)
2 | CCOC(=O)Cc1csc(NC(NC(=O)OCC)(C(F)(F)F)C(F)(F)F)n1 | -12.3%
3 | CCOc1cc(/C=N/O)cc(Br)c1OC | 9.73%
4 | CCC(=O)c1ccc(OCC(O)CN2C(=O)NC(C)(C)C2=O)cc1 (stereo unspecified) | 7.58%
5 | CCCOc1ccccc1C1CC(=O)Nc2cc3c(cc21)OCO3 (stereo unspecified) | 34.1% (active)
6 | O=C(CSc1nc2ccccc2o1)N1c2ccccc2Sc2ccc(Cl)cc21 | 17%
7 | CC1(C)CC(=O)C(C=NCCN2CCN(C(=S)Nc3cccc(Cl)c3)CC2)=C(O)C1 | 1.4%
8 | O=C1COc2ccc(NC(=O)N3CCN(c4ccc(F)cc4)CC3)cc2N1 | -5.66%
9 | CCCCCCn1c(SCC(=O)c2ccccc2)nc2c1c(=O)[nH]c(=O)n2C | 12.4%
10 | O=C(Oc1ccc([N+](=O)[O-])cc1)c1ccc2ccccc2n1 | 41.8% (active)
11 | CCCCCn1c(SCCC(C)C)nc2c1c(=O)[nH]c(=O)n2C | 35.5% (active)
12 | O=C(COc1ccccc1)NCc1ccc2c(c1)OCO2 | 9.88%
13 | COc1cc(NS(=O)(=O)c2ccc(N/C=C(\C=O)c3nc4cc(Cl)ccc4o3)cc2)nc(OC)n1 | -2.08%
14 | CCCCN(CC)C(=O)CN(C)S(=O)(=O)c1cccc2nsnc12 | 7.72%
15 | O=[N+]([O-])c1ccc(Oc2ccc(F)cc2Br)c2ccncc12 | 68.3% (active)
16 | Cc1csc(=NC(=O)c2ccccc2)n1CCO | 7.5%
17 | O=C(Nc1ccc(Cl)cn1)Nc1cccs1 | 19.8%
18 | COc1ccc2c(c1OC)C(=O)c1ccccc1C2=O | 1.8%
19 | O=C(Nc1ccc(Cl)cc1)c1ccsn1 | 25.9%
20 | CSCCC(NS(=O)(=O)c1ccc2c(c1)oc(=O)n2C)C(=O)NC1CCCc2ccccc21 (stereo unspecified) | -5.76%
21 | Cc1ccc2c(c1)c1ncnc(N3CCc4ccccc4C3)c1n2C | 30% (active)
22 | N/C(=N\OC(=O)Nc1ccc(Cl)c(Cl)c1)c1ncc(C(F)(F)F)cc1Cl | 13.3%
23 | CCOC(=O)c1[nH]c2ccc(C)cc2c1N=C(C)N(C)C | 30.6% (active)
24 | CN1C(=O)C(CC(N)=O)N(NC(=O)c2ccc(Cl)cc2)C1=S (stereo unspecified) | -2.73%

Row | Compound | inhibition
25 | COc1ccc(C(=O)NC(=S)Nc2ccccc2N2CCN(S(C)(=O)=O)CC2)cc1OC | 31.7% (active)
26 | Cc1nn(-c2ncc(C(F)(F)F)cc2Cl)c(=O)n1-c1ccccc1 | 10.2%
27 | O=C(COc1ccc2c(C(F)(F)F)cc(=O)oc2c1)Nc1ccc2c(c1)OCCO2 | 3.57%
28 | COc1cccc2c1OCC(C(=O)NCc1ccc(Cl)cc1Cl)=C2 | 9.54%
29 | Cc1[nH]n(-c2cccc(Cl)c2)c(=O)c1/C=N/n1c(C)nc2ccccc2c1=O | 9.33%
30 | COc1ccc(C2C=C(c3ccc(Br)cc3)Nc3nc(NS(C)(=O)=O)nn32)cc1 (stereo unspecified) | -3.73%
31 | O=C(/C=C/c1ccccc1)N/C(=C/c1ccccc1)C(=O)Nc1ccccc1O | 18%
32 | Oc1ccccc1/C=N/n1c(-c2cccs2)n[nH]c1=S | 7.52%
33 | CCOC(=O)/C(C#N)=C/c1ccc(OCC(=O)Nc2ccccc2)c(OC)c1 | 2.95%
34 | N#Cc1nc(COc2ccc(-c3ccccc3)cc2)oc1NCc1cccnc1 | 94.2% (active)
35 | COC(=O)c1ccc(C(=O)Nc2cc(Cl)ccc2Cl)cc1NC(=O)c1ccccc1C | 1.48%
36 | Cc1ccc(Cn2c(C)nc3c(c2=O)c2nc4ccccc4nc2n3Cc2ccco2)cc1 | 20.3%
37 | COc1cc(OC)c(-n2c(C)cc(C=O)c2C)cc1Cl | 20.4%
38 | O=C(c1ccc(F)cc1)c1c[nH]c(C(=O)NCc2cccnc2)c1 | 1.34%
39 | CCOc1cc2[nH]c(=S)n(CCCN3CCCC3=O)c(=O)c2cc1OCC | 35.1% (active)
40 | COc1cccc(-c2nnc(SCCOc3ccc4c(C)cc(=O)oc4c3)o2)c1 | 7.69%
41 | O=S(=O)(c1cnccc1N1CCN(/N=C/c2ccc(Br)cc2)CC1)N1CCCCC1 | -4.38%
42 | COc1ccc(NC(=O)Nc2ccc3nsnc3c2)cc1 | -5.25%
43 | CCOC(=O)c1cc2ccccc2nc1C | 3.8%
44 | CCC(C)(C)n1nnnc1C(c1cccs1)N1CCN(c2nc3ccccc3s2)CC1 (stereo unspecified) | 34.9% (active)
45 | Clc1ccc(-n2nnnc2CN2CCCCC2)cc1Cl | -0.16%
46 | Cc1cccc(NC(=O)c2ccc3ccccc3n2)n1 | 12.6%
47 | COc1ccc(C(F)(F)F)cc1N/C=C\c1nnnn1-c1ccc(C)cc1 | 0.15%
48 | CCC(=O)N(Cc1ccccc1)c1ccccn1 | 1.04%

Row | Compound | inhibition
49 | CC1Cc2nc(SCC(=O)Nc3ccccc3F)n(C)c(=O)c2S1 (stereo unspecified) | 25.6%
50 | CCCc1nc2ccccc2c(C(=O)OCc2nnc(-c3cc(OC)c(OC)c(OC)c3)o2)c1CC | 3.36%
51 | O=C(CCC(=O)c1cccs1)NCc1ccccc1 | -10%
52 | CCCCCCC(=O)Nc1nc(C)c(-c2csc(Nc3cc(Cl)ccc3OC)n2)s1 | 0.3%
53 | O=C(Nc1ccc(-n2ccnc2P(=O)(O)c2ccccc2)cc1)c1ccccc1Br | 13.2%
54 | CCCn1c(SCC(=O)c2ccc3c(c2)OCCO3)nnc1C(C)C | 43.7% (active)
55 | Cc1ccc(C(=O)Nc2ccccc2C(=O)NC2CCCCC2)cc1S(=O)(=O)N1CCOCC1 | 36.2% (active)
56 | CCC(C)(C)n1nnnc1C(c1ccccc1OC)N1CCSCC1 (stereo unspecified) | 17.9%
57 | CCOC(=O)c1c(-c2ccc(C)cc2C)csc1NC(=O)CSc1nnnn1C | 66.1% (active)
58 | O=C(COC(=O)C12CC3CC(CC(C3)C1)C2)NCc1ccco1 | 17.3%
59 | COc1ccccc1-n1nnnc1S(=O)(=O)Cc1ccc(Cl)cc1 | 32.4% (active)
60 | COc1cc(C(O)c2nc3ccccc3n2C)cc(OC)c1OC (stereo unspecified) | 41.1% (active)
61 | O=S(=O)(Nc1ccccn1)c1ccc(Oc2ccccc2)cc1 | 5.52%
62 | Cc1nc(NC2=NC(C(=O)Nc3ccc(Cl)cc3)CC(=O)N2)nc2ccccc12 (stereo unspecified) | -4.48%
63 | O=C1Nc2cc(Cl)c(Cl)cc2N(O)N1c1cc(Cl)cc(Cl)c1 | 33.2% (active)
64 | CC(Sc1nc2ccccc2c(=O)n1Cc1ccco1)C(=O)c1ccccc1 (stereo unspecified) | 20.6%
65 | COC(=O)c1ccccc1NC(=O)CN(Cc1ccc(Cl)cc1)S(C)(=O)=O | 20.7%
66 | N=c1ccn(CC(=O)NC(N)=O)c2ccccc12 | 12.8%
67 | O=C(Nc1ccc2c(c1)CCC2)c1cccc(S(=O)(=O)N2CCN(c3ccc(F)cc3)CC2)c1 | 17.8%
68 | O=C(NCc1ccco1)c1cc2sccc2n1Cc1ccc(F)cc1 | 27.8%
69 | O=C(CNCCO)NC12CC3CC(CC(C3)C1)C2 | 33.3% (active)
70 | COc1ccccc1NC(=O)COc1ccc(C(=O)OCC(=O)N(C(C)C)C(C)C)cc1OC | 13.2%
71 | Cc1ccc(N(NC(=O)C(C)(C)O)C(=O)c2ccccc2)cc1C | 0.77%
72 | S=c1nccc(-c2cc(Cl)sc2Cl)[nH]1 | -1.82%

Row | Compound | inhibition
73 | O=C(NCCc1ccccc1)/C(=C\c1ccc([N+](=O)[O-])cc1)NC(=O)c1ccccc1 | 3.12%
74 | CCOc1[nH]n(-c2ccc(Cl)cc2)c(=O)c1C=Nc1ccc(O)cc1 | 1.52%
75 | O=c1cc(N2CCN(Cc3ccccc3)CC2)c(-c2ccccc2)n[nH]1 | 23.1%
76 | O=C(Cc1ccc(-n2c(=O)[nH]c3ccccc3c2=O)cc1)N1CCN(c2cccc(Cl)c2)CC1 | 37.3% (active)
77 | COc1ccc(-c2noc(CSc3ccc(C)cc3)n2)cc1 | 4.57%
78 | c1ccc(-c2cn3cccnc3n2)cc1 | 10%
79 | CC(=O)Nc1cccc(/C(C)=N/NC(=O)c2ccccc2Cl)c1 | 5.79%
80 | Cc1[nH]nc(-c2ccc(OCc3cnn(-c4ccccc4)c3)cc2O)c1Oc1ccc(Cl)cc1 | 0%
81 | O=S(=O)(NC1CCCCC1)c1ccc(F)c2ccccc12 | 35.4% (active)
82 | Cn1cnc([N+](=O)[O-])c1Sc1ccccc1 | 7.56%
83 | CCc1ccc(NC(=O)CSc2nc3ccccc3c(=O)n2CCN2CCOCC2)cc1 | 7.51%
84 | CCOc1cccc(C(=O)Nc2cccnc2)c1 | -3.62%
85 | CCOc1ccccc1Oc1cn[nH]c1-c1ccc(OC)cc1O | 52.3% (active)
86 | COc1cccc(/C=N/NC(=O)c2cccc([N+](=O)[O-])c2)c1OS(=O)(=O)c1ccc(C)cc1 | 6.93%
87 | O=C(Cn1nnc(-c2ccccc2)n1)NCc1ccc2c(c1)OCO2 | 2.85%
88 | Cc1ccc(NC(=O)N2CCC(C(=O)NCc3ccc(F)cc3)CC2)cc1 | 1.66%
89 | CCCC(=O)N1CCc2[nH]c3ccccc3c2C1 | -9.39%
90 | CCOc1ccc(N(CC(=O)NC2CCCCCC2)S(=O)(=O)c2c(C)[nH]c(=O)[nH]c2=O)cc1 | 5.91%
91 | CC(=O)c1nn(-c2cccc(Br)c2)cc1C(=O)c1cccc2ccccc12 | 8.1%
92 | COc1ccc(CC(=O)Nc2ccc(-c3nnc(-c4ccc(C)cc4)o3)cc2)cc1 | 5.16%
93 | Cc1nc(SCC(=O)Nc2cc(C)on2)c2c(C)c(C)sc2n1 | -1.7%
94 | Clc1ccc2c(c1)C1=C(C(c3ccncc3)O2)C(c2ccc(Br)cc2)n2ncnc2N1 (stereo unspecified) | 44.5% (active)
95 | COc1cccc(OCC(O)CN2CCN(CCO)CC2)c1 (stereo unspecified) | -4.45%
96 | Nc1ccc(Oc2ccc(Cl)cc2)cc1 | 10%

— PubChem BioAssay AID738 (SRMLSC, 2007)
